Test results from PubChem BioAssay (NCATS).
Records with an inconclusive call do not appear. Entries that show only a call come without a potency. A number with no mark means an inactive call. Calls of active or inactive are those of the source. The call rests on the fitted dose curve; in most records, active means well fitted activation curve with a large enough effect; inconclusive means small, poorly fitted or top-dose-only effect; inactive means no such curve, though single readings can be large or run the other way.

Target: Rap guanine nucleotide exchange factor 4 (Homo sapiens) (UniProt Q8WZA2)
Sequence (Q8WZA2 whole entry, looked up): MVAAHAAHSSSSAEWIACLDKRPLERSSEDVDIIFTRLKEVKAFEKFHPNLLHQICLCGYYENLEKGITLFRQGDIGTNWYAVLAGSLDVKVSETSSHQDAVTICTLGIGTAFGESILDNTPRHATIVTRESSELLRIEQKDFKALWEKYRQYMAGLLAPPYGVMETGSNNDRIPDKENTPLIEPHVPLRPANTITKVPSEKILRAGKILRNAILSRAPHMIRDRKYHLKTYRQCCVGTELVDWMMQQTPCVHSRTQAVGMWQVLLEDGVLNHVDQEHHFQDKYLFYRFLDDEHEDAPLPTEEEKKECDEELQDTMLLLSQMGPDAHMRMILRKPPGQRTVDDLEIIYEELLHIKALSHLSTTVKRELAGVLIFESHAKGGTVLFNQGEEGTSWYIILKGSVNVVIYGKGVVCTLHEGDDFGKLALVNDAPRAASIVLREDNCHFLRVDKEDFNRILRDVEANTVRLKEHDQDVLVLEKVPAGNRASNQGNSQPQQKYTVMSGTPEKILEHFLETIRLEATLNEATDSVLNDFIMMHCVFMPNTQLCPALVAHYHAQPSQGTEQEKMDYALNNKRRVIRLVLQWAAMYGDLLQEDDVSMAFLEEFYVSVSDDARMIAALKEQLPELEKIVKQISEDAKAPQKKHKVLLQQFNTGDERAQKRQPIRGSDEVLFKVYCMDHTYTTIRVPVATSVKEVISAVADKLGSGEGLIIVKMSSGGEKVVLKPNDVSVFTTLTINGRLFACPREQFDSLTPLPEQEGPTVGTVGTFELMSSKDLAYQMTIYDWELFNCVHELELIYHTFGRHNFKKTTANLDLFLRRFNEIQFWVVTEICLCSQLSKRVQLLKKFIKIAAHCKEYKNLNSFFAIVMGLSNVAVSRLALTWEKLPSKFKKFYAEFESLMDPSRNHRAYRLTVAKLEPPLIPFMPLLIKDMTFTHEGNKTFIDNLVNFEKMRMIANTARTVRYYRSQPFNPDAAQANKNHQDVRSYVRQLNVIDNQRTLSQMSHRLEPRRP
Experiment: Confirmatory qHTS for agonist of cAMP-regulated guanine nucleotide exchange factor 4 (EPAC2) (AID 1645884);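 further: nucleotide exchange releases bodipy-GDP from Rap1 and this lowers its fluorescence; nearly all actives have a fitted effect of over 65% in size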
Conditions: EPAC2 GEF activity, Rap1B-BODIPY-GDP fluorescence; series mostly up to 154 µM
Potency means the concentration at half of the fitted maximal effect.

**Q.** With `CCN(CC)C(=S)Oc1c(Cl)cccc1Cl` as the compound, how does the activation read?
**A.** Its activation is 7.01% [at 17.1 µM, percent relative to cAMP agonist control].

**Q.** `O=C1CSC2(C(=O)N(Cc3cccc(C(F)(F)F)c3)c3ccccc32)N1c1ccc(F)c(F)c1` (centres undefined) was tested. Which Potency did it give?
**A.** The Potency was “inactive”.

**Q.** `O=c1oc2ccccc2nc1/C=C(O)/C=C\c1ccccc1` was tested. Which activation did it give?
**A.** The activation was 2.36% [at 17.1 µM, percent relative to cAMP agonist control].

**Q.** `C/C(C/C(C)=C1/SC(=S)NC1=O)=C1\SC(=S)NC1=O` was tested. Which Potency did it give?
**A.** Its Potency is “inactive”.

**Q.** With `CC(=O)NC(CCS(C)(=O)=O)C(=O)Nc1cccc(C)c1C` (centres undefined) as the compound, how does the Potency read?
**A.** The Potency was “inactive”.

**Q.** With `Nc1ccc(-c2c3ccc(=O)cc-3oc3cc(O)ccc23)c(C(=O)O)c1` as the compound, how does the Potency read?
**A.** The Potency was 100 µM (active).

**Q.** `COc1ccc(C(=O)N2CCc3cc(OC)c(OC)cc3C2c2ccc(OC)c(OC)c2)cc1` (centres undefined) was tested. Which activation did it give?
**A.** The activation was 5.17% [at 17.1 µM, percent relative to cAMP agonist control].

**Q.** Which Potency does the source give for `Cc1ccc2c(c1)CCCN2C(=O)c1cc(C)c(C)s1` here?
**A.** Its Potency is “inactive”.

**Q.** `COc1ccc([N+](=O)[O-])cc1NC(=S)Nc1ccccc1` was tested. Which Potency did it give?
**A.** Its Potency is “inactive”.

**Q.** With `O=C(c1ccc2c(c1)N(Cc1ccccc1)CCS2)N1CCCCC1` as the compound, how does the Potency read?
**A.** The Potency was “inactive”.

**Q.** For `Cc1nc(Cl)sc1C(=O)NC(C)c1ccc(Cl)cc1` (centres undefined), which Potency is on record?
**A.** The Potency was “inactive”.

**Q.** With `Cc1cccc(CN2[C@@H](CC(C)C)COCCS2(=O)=O)c1` as the compound, how does the Potency read?
**A.** Its Potency is “inactive”.

**Q.** With `CN(CC(=O)O)c1ccc(/C=C/c2ccnc3ccccc23)cc1` as the compound, how does the Potency read?
**A.** The Potency was “inactive”.

**Q.** `COc1c(-c2ccccc2)oc2c(ccc3occc32)c1=O` was tested. Which Potency did it give?
**A.** The Potency was “inactive”.

**Q.** `C=CCc1cc(/C=C/c2nc(O)c([N+](=O)[O-])c(=O)[nH]2)cc(OC)c1O` was tested. Which Potency did it give?
**A.** The Potency was “inactive”.

**Q.** `CO/N=C/c1ccc(Sc2ccccc2)c([N+](=O)[O-])c1` was tested. Which activation did it give?
**A.** Its activation is 6.03% [at 17.1 µM, percent relative to cAMP agonist control].

**Q.** How did the Potency turn out when `CCN(CC)c1ccc2cc(-c3nnc(Nc4ccc(C)cc4)s3)c(=O)oc2c1` was run?
**A.** The Potency was 35.5 µM (active).

**Q.** How did the Potency turn out when `CC(=O)N(/N=C1/C(=O)Nc2ccccc21)c1ccccc1` was run?
**A.** The Potency was “inactive”.

**Q.** With `CNC(=O)NC(=O)C(NC1CCCc2ccccc21)c1ccccc1` (centres undefined) as the compound, how does the Potency read?
**A.** Its Potency is “inactive”.

**Q.** For `CN1CCN(CCC(=O)Nc2ccc(Cl)cc2)CC1`, which Potency is on record?
**A.** The Potency was “inactive”.

**Q.** For `COc1cnc(-c2ccccn2)nc1Oc1c(C)cccc1C`, which Potency is on record?
**A.** The Potency was “inactive”.

**Q.** Which Potency does the source give for `O=c1ccc(-c2ccccc2)nn1Cc1c(F)cccc1Cl` here?
**A.** Its Potency is “inactive”.

**Q.** With `Cn1c(N)c(C(=O)COC(=O)COc2ccccc2C#N)c(=O)n(C)c1=O` as the compound, how does the activation read?
**A.** The activation was 1.14% [at 17.1 µM, percent relative to cAMP agonist control].

**Q.** Which Potency does the source give for `O=c1oc2cc(O)ccc2cc1-c1nc2ccccc2o1` here?
**A.** Its Potency is 112 µM (active).

**Q.** With `CCn1c2ccccc2c2nnc(SCC(=O)N(C)C3CCS(=O)(=O)C3)nc21` (centres undefined) as the compound, how does the activation read?
**A.** Its activation is 3.11% [at 17.1 µM, percent relative to cAMP agonist control].

**Q.** `COc1cccc(CC(=O)Nc2ccc(S(=O)(=O)Nc3nccs3)cc2)c1` was tested. Which activation did it give?
**A.** Its activation is -3.47% [at 17.1 µM, percent relative to cAMP agonist control].

**Q.** `O=C(c1ccco1)N(CCC(c1ccccc1)c1ccco1)Cc1ccco1` (centres undefined) was tested. Which Potency did it give?
**A.** Its Potency is “inactive”.

**Q.** `CN(C)CCNC(=O)c1cccc(-c2cnc3c(NC=O)cc(-c4cccc(C(F)(F)F)c4)cn23)c1` was tested. Which Potency did it give?
**A.** The Potency was “inactive”.

**Q.** Which Potency does the source give for `Cc1ccc2nc(NC(=O)CSc3ncnc4c3oc3ccccc34)sc2c1` here?
**A.** The Potency was “inactive”.

**Q.** Which Potency does the source give for `O=C1NC(=O)C2(N1)C(=O)c1cccc3cccc2c13` (centres undefined) here?
**A.** The Potency was 100 µM (active).

**Q.** `O=C(NC1CCC(O)CC1)c1cccc2cccnc12` (centres undefined) was tested. Which Potency did it give?
**A.** The Potency was “inactive”.

**Q.** Which Potency does the source give for `Nc1nnc(-c2cccc(F)c2)s1` here?
**A.** The Potency was “inactive”.

**Q.** Which Potency does the source give for `C1=Cc2ccccc2/C1=C\c1ccc2c(c1)OCO2` here?
**A.** The Potency was “inactive”.

**Q.** How did the Potency turn out when `COc1cc(/C=C2\SC(=S)N(NS(=O)(=O)c3ccc(C)cc3)C2=O)cc(OC)c1OC` was run?
**A.** Its Potency is “inactive”.

**Q.** Which activation does the source give for `Oc1ccc(-c2c(-c3ccsc3)sc3ccccc23)cc1` here?
**A.** The activation was 2.53% [at 17.1 µM, percent relative to cAMP agonist control].

**Q.** For `O=C(CC[C@H]1O[C@@H](n2ccc(=O)[nH]c2=O)[C@H](O)[C@@H]1O)NCc1cccc2ccccc12`, which Potency is on record?
**A.** The Potency was “inactive”.

**Q.** Which Potency does the source give for `CSc1nc(N2CCOCC2)c2c3c(sc2n1)CCCC3` here?
**A.** The Potency was “inactive”.

**Q.** Which Potency does the source give for `C=CCOc1ccc(Br)cc1/C=C1/SC(=Nc2ccc(C(=O)O)cc2)NC1=O` here?
**A.** Its Potency is “inactive”.

**Q.** `CN1CCN(C(CNC(=O)c2ccc(Br)o2)c2ccc(F)cc2)CC1` (centres undefined) was tested. Which activation did it give?
**A.** Its activation is 4.5% [at 17.1 µM, percent relative to cAMP agonist control].
